# From the supplement of paper PMC8728848
# The full list was thinned out, with the strongest signals kept by preference.
# Experiments:
# Assay in all cases: glycan array binding signal (z-score within array); higher = stronger binding
# Conditions in all cases: glycan notation: IUPAC condensed, linker removed
# [1] = biological target: Fuc(a1-2)Gal(b1-3)GlcNAc(b1-2)Man(a1-3)[Fuc(a1-2)Gal(b1-3)GlcNAc(b1-2)Man(a1-6)]Man(b1-4)GlcNAc(b1-4)GlcNAc
# How it was run: (§1)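 The Consortium for Functional Glycomics database supplied 3228 glycan arrays, of which those lacking an available protein sequence were dropped. The binding signal, a within-array Z-score, was averaged across arrays of the same protein sequence and across linkers. Negative scores can be read as non-binding.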
# [2] = biological target: Fuc(a1-2)Gal(b1-3)[Fuc(a1-4)]GlcNAc
# How it was run: as §1
# [3] = biological target: Fuc(a1-2)Gal(b1-4)GlcNAc(b1-2)Man
# How it was run: as §1
# [4] = biological target: Fuc(a1-2)Gal(b1-4)[Fuc(a1-3)]GlcNAc(b1-3)[Neu5Ac(a2-6)Gal(b1-4)GlcNAc(b1-6)]Gal(b1-4)Glc
# How it was run: as §1
# [5] = biological target: Fuc(a1-3)[Gal(b1-4)]GlcNAc(b1-3)GalNAc
# How it was run: as §1
# [6] = biological target: Fuc(a1-3)[Gal3S(b1-4)]GlcNAc6S
# How it was run: as §1
# [7] = biological target: Gal(a1-3)Gal(b1-3)GlcNAc
# How it was run: as §1
# [8] = biological target: Gal(a1-3)Gal(b1-3)[Fuc(a1-4)]GlcNAc(b1-2)Man(a1-3)[Gal(a1-3)Gal(b1-3)[Fuc(a1-4)]GlcNAc(b1-2)Man(a1-6)]Man(b1-4)GlcNAc(b1-4)GlcNAc
# How it was run: as §1
# [9] = biological target: Gal(a1-3)GalNAc
# How it was run: as §1
# [10] = biological target: Gal(a1-4)Gal(b1-4)Glc
# How it was run: as §1
# [11] = biological target: Gal(b1-3)Gal(b1-4)GlcNAc
# How it was run: as §1
# [12] = biological target: Gal(b1-3)GlcNAc(b1-3)Gal(b1-4)[Fuc(a1-3)]GlcNAc(b1-6)[Gal(b1-3)GlcNAc(b1-3)]Gal(b1-4)Glc
# How it was run: as §1
# [13] = biological target: Gal(b1-3)[Fuc(a1-4)]GlcNAc(b1-3)Gal(b1-3)[Fuc(a1-4)]GlcNAc
# How it was run: as §1
# [14] = biological target: Gal(b1-4)GlcNAc(b1-2)Man(a1-6)[GlcNAc(b1-2)Man(a1-3)]Man(b1-4)GlcNAc(b1-4)GlcNAc
# How it was run: as §1
# [15] = biological target: Gal(b1-4)GlcNAc(b1-3)Gal(b1-4)GlcNAc
# How it was run: as §1
# [16] = biological target: Gal(b1-4)GlcNAc(b1-3)Gal(b1-4)GlcNAc(b1-2)[Gal(b1-4)GlcNAc(b1-3)Gal(b1-4)GlcNAc(b1-6)]Man(a1-6)[Gal(b1-4)GlcNAc(b1-3)Gal(b1-4)GlcNAc(b1-2)Man(a1-3)]Man(b1-4)GlcNAc(b1-4)GlcNAc
# How it was run: as §1
# [17] = biological target: Gal(b1-4)GlcNAc(b1-3)Gal(b1-4)GlcNAc(b1-2)[Gal(b1-4)GlcNAc(b1-3)Gal(b1-4)GlcNAc(b1-6)]Man(a1-6)[Gal(b1-4)GlcNAc(b1-3)Gal(b1-4)GlcNAc(b1-2)Man(a1-3)]Man(b1-4)GlcNAc(b1-4)[Fuc(a1-6)]GlcNAc
# How it was run: as §1
# [18] = biological target: Gal(b1-4)GlcNAc(b1-3)Gal(b1-4)GlcNAc(b1-3)Gal(b1-4)GlcNAc(b1-2)Man(a1-3)[Gal(b1-4)GlcNAc(b1-3)Gal(b1-4)GlcNAc(b1-3)Gal(b1-4)GlcNAc(b1-2)Man(a1-6)]Man(b1-4)GlcNAc(b1-4)[Fuc(a1-6)]GlcNAc
# How it was run: as §1
# [19] = biological target: Gal(b1-4)GlcNAc(b1-3)Gal(b1-4)GlcNAc(b1-3)Gal(b1-4)GlcNAc(b1-3)Gal(b1-4)GlcNAc(b1-3)Gal(b1-4)GlcNAc(b1-2)Man(a1-3)[Gal(b1-4)GlcNAc(b1-3)Gal(b1-4)GlcNAc(b1-3)Gal(b1-4)GlcNAc(b1-3)Gal(b1-4)GlcNAc(b1-3)Gal(b1-4)GlcNAc(b1-2)Man(a1-6)]Man(b1-4)GlcNAc(b1-4)GlcNAc
# How it was run: as §1
# [20] = biological target: Gal(b1-4)GlcNAc(b1-3)Gal(b1-4)GlcNAc(b1-3)[Gal(b1-4)GlcNAc(b1-3)Gal(b1-4)GlcNAc(b1-6)]GalNAc
# How it was run: as §1
# [21] = biological target: Gal(b1-4)GlcNAc(b1-3)[Fuc(a1-3)GlcNAc(b1-6)]Gal(b1-4)Glc
# How it was run: as §1
# [22] = biological target: Gal(b1-4)GlcNAc(b1-6)[Gal(b1-3)]GalNAc
# How it was run: as §1
# [23] = biological target: Gal3S(b1-3)GlcNAc
# How it was run: as §1
# [24] = biological target: Gal3S(b1-3)[Fuc(a1-4)]GlcNAc
# How it was run: as §1
# [25] = biological target: Gal3S(b1-4)[Fuc(a1-3)]Glc6S
# How it was run: as §1
# [26] = biological target: Gal3S(b1-4)[Fuc(a1-3)]GlcNAc6S
# How it was run: as §1
# [27] = biological target: Gal3S6S(b1-4)GlcNAc6S
# How it was run: as §1
# [28] = biological target: Gal6P(b1-4)GlcNAc
# How it was run: as §1
# [29] = biological target: Gal6S(b1-3)GlcNAc6S
# How it was run: as §1
# [30] = biological target: Gal6S(b1-4)Glc6S
# How it was run: as §1
# [31] = biological target: Gal6S(b1-4)GlcNAc6S
# How it was run: as §1
# [32] = biological target: GalNAc(b1-3)Gal(a1-6)Gal(b1-4)Glc
# How it was run: as §1
# [33] = biological target: GalNAc3S(b1-4)GlcNAc3S
# How it was run: as §1
# [34] = biological target: Glc(a1-4)Glc(a1-4)Glc(a1-4)Glc
# How it was run: as §1
# [35] = biological target: Glc(a1-6)Glc(a1-6)Glc(a1-6)Glc
# How it was run: as §1
# [36] = biological target: GlcA(b1-6)Gal
# How it was run: as §1
# [37] = biological target: GlcNAc(b1-3)Gal
# How it was run: as §1
# [38] = biological target: GlcNAc(b1-3)Gal(b1-4)GlcNAc(b1-2)Man(a1-3)[GlcNAc(b1-3)Gal(b1-4)GlcNAc(b1-2)Man(a1-6)]Man(b1-4)GlcNAc(b1-4)GlcNAc
# How it was run: as §1
# [39] = biological target: GlcNAc(b1-3)Gal(b1-4)GlcNAc(b1-3)Gal(b1-4)GlcNAc(b1-2)Man(a1-3)[GlcNAc(b1-3)Gal(b1-4)GlcNAc(b1-3)Gal(b1-4)GlcNAc(b1-2)Man(a1-6)]Man(b1-4)GlcNAc(b1-4)GlcNAc
# How it was run: as §1
# [40] = biological target: GlcNAc(b1-3)Gal(b1-4)GlcNAc(b1-6)[GlcNAc(b1-3)]Gal(b1-4)GlcNAc
# How it was run: as §1
# [41] = biological target: Man(a1-2)Man(a1-2)Man(a1-3)Man
# How it was run: as §1
# [42] = biological target: Man(a1-3)[Man(a1-6)]Man(a1-6)[Man(a1-3)]Man
# How it was run: as §1
# [43] = biological target: Man(a1-3)[Man(a1-6)]Man(a1-6)[Man(a1-3)]Man(b1-4)GlcNAc(b1-4)GlcNAc
# How it was run: as §1
# [44] = biological target: Man(a1-3)[Man(a1-6)]Man(b1-4)GlcNAc(b1-4)[Fuc(a1-6)]GlcNAc
# How it was run: as §1
# [45] = biological target: Man(a1-6)Man
# How it was run: as §1
# [46] = biological target: Neu5Ac(a2-3)Gal(b1-3)[Fuc(a1-4)]GlcNAc(b1-3)Gal(b1-3)[Fuc(a1-4)]GlcNAc
# How it was run: as §1
# [47] = biological target: Neu5Ac(a2-3)Gal(b1-3)[Fuc(a1-4)]GlcNAc(b1-3)Gal(b1-4)[Fuc(a1-3)]GlcNAc
# How it was run: as §1
# [48] = biological target: Neu5Ac(a2-3)Gal(b1-4)GlcNAc(b1-2)Man(a1-3)[Neu5Ac(a2-3)Gal(b1-4)GlcNAc(b1-2)Man(a1-6)]Man(b1-4)GlcNAc(b1-4)[Fuc(a1-6)]GlcNAc
# How it was run: as §1
# [49] = biological target: Neu5Ac(a2-3)Gal(b1-4)GlcNAc(b1-3)Gal(b1-4)GlcNAc(b1-3)Gal(b1-4)GlcNAc(b1-2)Man(a1-3)[Neu5Ac(a2-3)Gal(b1-4)GlcNAc(b1-3)Gal(b1-4)GlcNAc(b1-3)Gal(b1-4)GlcNAc(b1-2)Man(a1-6)]GalNAc
# How it was run: as §1
# [50] = biological target: Neu5Ac(a2-3)Gal(b1-4)GlcNAc(b1-3)Gal(b1-4)[Fuc(a1-3)]GlcNAc
# How it was run: as §1
# [51] = biological target: Neu5Ac(a2-3)Gal6S(b1-4)GlcNAc
# How it was run: as §1
# [52] = biological target: Neu5Ac(a2-6)Gal(b1-4)GlcNAc(b1-3)Gal(b1-4)GlcNAc(b1-3)Gal(b1-4)GlcNAc(b1-2)Man(a1-3)[Neu5Ac(a2-6)Gal(b1-4)GlcNAc(b1-3)Gal(b1-4)GlcNAc(b1-3)Gal(b1-4)GlcNAc(b1-2)Man(a1-6)]GalNAc
# How it was run: as §1
# [53] = biological target: Neu5Ac(a2-6)Gal(b1-4)GlcNAc(b1-3)Gal(b1-4)[Fuc(a1-3)]GlcNAc(b1-3)Gal(b1-4)[Fuc(a1-3)]GlcNAc
# How it was run: as §1
# [54] = biological target: Neu5Ac(a2-6)Gal(b1-4)GlcNAc6S
# How it was run: as §1
# [55] = biological target: Neu5Gc(a2-3)Gal(b1-4)GlcNAc(b1-3)Gal(b1-4)GlcNAc(b1-2)Man(a1-3)[Neu5Gc(a2-3)Gal(b1-4)GlcNAc(b1-3)Gal(b1-4)GlcNAc(b1-2)Man(a1-6)]Man(b1-4)GlcNAc(b1-4)GlcNAc
# How it was run: as §1
binder,measurement,setting,value
EULS2 M2 (Oryza sativa) (protein) MVYCRANPNYAMTARNGAVVLAPANPKDEYQHWIKDMRWSTSIKDEEGYPAFALVNKATGQAIKHSLGQSHPVRLVPYNPEVMDESVLWTESRDVGNGFRCIRMVNNIYLNFDAFHGDKYHGGVRDGTDIVLWKLCEGDSQRWKIQPYYILEQKLISEEDLNSAVDHHHHHH,glycan array binding signal (z-score),[1],2.57
same,glycan array binding signal (z-score),[2],0.051
same,glycan array binding signal (z-score),[3],-0.221
same,glycan array binding signal (z-score),[4],-0.288
same,glycan array binding signal (z-score),[5],-0.239
same,glycan array binding signal (z-score),[6],0.046
same,glycan array binding signal (z-score),[7],6.13
same,glycan array binding signal (z-score),[8],0.228
same,glycan array binding signal (z-score),[9],-0.346
same,glycan array binding signal (z-score),[10],-0.552
same,glycan array binding signal (z-score),[11],-0.911
same,glycan array binding signal (z-score),[12],-0.897
same,glycan array binding signal (z-score),[13],-0.418
same,glycan array binding signal (z-score),[14],-0.086
same,glycan array binding signal (z-score),[15],0.298
same,glycan array binding signal (z-score),[16],1.3
same,glycan array binding signal (z-score),[17],0.142
same,glycan array binding signal (z-score),[18],-0.152
same,glycan array binding signal (z-score),[19],2.79
same,glycan array binding signal (z-score),[20],-0.129
same,glycan array binding signal (z-score),[21],-0.485
same,glycan array binding signal (z-score),[22],0.142
same,glycan array binding signal (z-score),[23],-0.359
same,glycan array binding signal (z-score),[24],-0.012
same,glycan array binding signal (z-score),[25],0.271
same,glycan array binding signal (z-score),[26],3.8
same,glycan array binding signal (z-score),[27],13.3
same,glycan array binding signal (z-score),[28],-0.418
same,glycan array binding signal (z-score),[29],4.18
same,glycan array binding signal (z-score),[30],4.74
same,glycan array binding signal (z-score),[31],2.72
same,glycan array binding signal (z-score),[32],0.855
same,glycan array binding signal (z-score),[33],0.228
same,glycan array binding signal (z-score),[34],-0.217
same,glycan array binding signal (z-score),[35],-0.066
same,glycan array binding signal (z-score),[36],0.412
same,glycan array binding signal (z-score),[37],-0.404
same,glycan array binding signal (z-score),[38],-0.176
same,glycan array binding signal (z-score),[39],0.163
same,glycan array binding signal (z-score),[40],-0.388
same,glycan array binding signal (z-score),[41],-0.332
same,glycan array binding signal (z-score),[42],7.3
same,glycan array binding signal (z-score),[43],3.29
same,glycan array binding signal (z-score),[44],0.966
same,glycan array binding signal (z-score),[45],5.83
same,glycan array binding signal (z-score),[46],0.084
same,glycan array binding signal (z-score),[47],-0.548
same,glycan array binding signal (z-score),[48],-0.323
same,glycan array binding signal (z-score),[49],-0.26
same,glycan array binding signal (z-score),[50],-0.328
same,glycan array binding signal (z-score),[51],-0.449
same,glycan array binding signal (z-score),[52],0.058
same,glycan array binding signal (z-score),[53],-0.268
same,glycan array binding signal (z-score),[54],-0.389
same,glycan array binding signal (z-score),[55],0.09
